CASP6 VEID inh = caspase-6 (human) enzyme inhibition; 0.53% of 350,000 active; purified caspase-6, Z-VEID-R110 cleavage fluorescence; inhibition, % at 12.5 µM; P55212;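 active means mean inhibition across replicates at least about 35%, with every replicate also reaching that limit, limit read from the data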
ERAP1 HTS inh = inhibitors of human ERAP1 aminopeptidase. recombinant ERAP1, Leu-AMC fluorescence, 60 min. inhibition, % at 10.7 µM. Q9NZ08. 0.15% of 340,000 active;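 active means mean replicate inhibition of at least 30%, or all replicates individually reaching that 30% level; inactive means mean below 30% and not every replicate reaching it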
GSIS activator = primary screen for activators of insulin secretion dependent on glucose, INS-1E cells, GLuc reporter luminescence. INS-1E GLuc reporter insulin secretion, 2-3 h. activation, % at 16.6 µM. 0.61% of 370,000 active;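 active means lowest replicate activation of at least 40%, so every replicate reaches that level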
SIRT5 inh = inhibitors of human sirtuin-5 desuccinylase; Q9NXA8; Purified SirT5, succinyl-peptide AMC, trypsin-coupled fluorescence; inhibition, % at 15 µM; 1.1% of 330,000 active; AID 652115; in the data active means inhibition above about 15%
Target sequence (Q9NXA8 whole entry, looked up): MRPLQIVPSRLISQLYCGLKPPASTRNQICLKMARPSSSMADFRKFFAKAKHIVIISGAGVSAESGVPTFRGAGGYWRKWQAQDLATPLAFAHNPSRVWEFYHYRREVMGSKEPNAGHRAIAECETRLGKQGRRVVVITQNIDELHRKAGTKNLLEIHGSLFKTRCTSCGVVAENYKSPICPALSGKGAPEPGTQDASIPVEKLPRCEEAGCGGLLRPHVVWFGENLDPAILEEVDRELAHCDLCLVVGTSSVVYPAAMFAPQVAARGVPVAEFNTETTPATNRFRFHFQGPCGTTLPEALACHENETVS
FGF22 binding = shifts melting point of recombinant human FGF22 | Q9HCT0 | recombinant FGF22 thermal shift, SYPRO orange fluorescence; percent of sucrose octasulfate shift, DMSO zero | activity (Tm shift, normalised), % at 9.99 µM | 1.5% of 340,000 active | AID 651658;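 active means mean Tm shift, scaled 0 neutral to 100 positive control, at about 1.3% or above, every replicate too, limit read from the data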
Target sequence (Q9HCT0 whole entry, looked up): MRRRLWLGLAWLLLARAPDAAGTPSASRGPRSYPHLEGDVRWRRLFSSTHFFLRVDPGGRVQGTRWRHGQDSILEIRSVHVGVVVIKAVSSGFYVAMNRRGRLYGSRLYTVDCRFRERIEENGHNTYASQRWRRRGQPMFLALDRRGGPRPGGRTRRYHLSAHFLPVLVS
Numbers stand for hits; i = inactive; nt = not tested or not shown. In the library only some 3.3% were active in any assay of this set; here they are far more common.

SMILES	CASP6 VEID inh	ERAP1 HTS inh	GSIS activator	SIRT5 inh	FGF22 binding
N#C[C@H]1[C@@H](c2ccccc2C2=CCCC2)[C@H](CO)N1S(=O)(=O)c1cccc(F)c1	i	i	i	i	i
COc1cccc(CNC(=O)N[C@@H](CC(C)C)C(=O)O)c1	nt	nt	50.3	nt	nt
O=C(COC(=O)c1ccc(OC(F)(F)F)cc1)NCCN1C(=O)CSC1=O	i	i	i	i	i
CCCCCCCCCCOC(=O)Cn1c(COc2ccccc2)[n+](C)c2ccccc21	i	49	127	i	i
CN(C)CCCNC(=O)[C@H]1[C@H](CO)[C@H]2Cn3c(ccc(-c4ccc(F)cc4)c3=O)[C@H]2N1C	nt	nt	i	i	i
C[C@H](CO)N1C[C@H](C)[C@@H](CN(C)Cc2ccc(-c3ccccc3)cc2)Oc2cc(C#C[C@@H](C)O)ccc2S1(=O)=O	i	i	i	i	i
C[C@@H]1CN([C@H](C)CO)C(=O)c2cc(NS(=O)(=O)c3ccc(F)cc3)ccc2O[C@@H](C)CCCCO[C@@H]1CN(C)Cc1ccccc1	i	i	i	i	nt
COc1ccccc1NC(=O)Cc1ccc(-c2ccccc2)cc1	i	i	i	i	i
COc1ccc(NC(=O)CSc2nnc(NC(=O)c3ccccc3C(=O)O)s2)cc1	i	i	i	i	43
CC(C)C#Cc1ccc2c(c1)O[C@H](CN(C)C(=O)C1CCCCC1)[C@H](C)CN([C@H](C)CO)S2(=O)=O	nt	nt	i	nt	nt
C[C@H](CO)N1C[C@H](C)[C@H](CN(C)C(=O)NC2CCCCC2)Oc2cc(C#Cc3cccc(F)c3)ccc2S1(=O)=O	i	i	i	i	i
CCCNC(=O)N1C[C@@H](C)[C@H](OC)CN(C)C(=O)c2ccc(NC(=O)CC)cc2OC[C@H]1C	i	i	i	i	i
Cc1ccc(S(=O)(=O)N(C)C[C@@H]2Oc3cc(C#Cc4ccncc4)ccc3S(=O)(=O)N([C@@H](C)CO)C[C@H]2C)cc1	i	i	nt	15	i
O=C(N/N=C/c1cccc2ccccc12)c1cccs1	i	i	i	18	i
O=C1c2cc(CO)cc(O)c2C(=O)c2c(O[C@@H]3OC(CO)[C@@H](O)[C@@H](O)[C@@H]3O)cccc21 (some centres undefined)	i	i	i	i	i
O=C(CCN1C(=O)/C(=C/c2ccco2)SC1=S)Nc1ccc(C(=O)O)c(O)c1	74	i	i	50	i
CN(C)CCN(Cc1cc2cc3c(cc2[nH]c1=O)OCO3)C(=S)NCc1ccco1	i	i	i	i	43
C[C@@H]1CN([C@H](C)CO)C(=O)c2cc(-c3cccc(C#N)c3)cnc2O[C@@H]1CN(C)Cc1cccnc1	i	i	i	i	i
Cc1cc(=O)[nH]c(SCc2nc3ccc([N+](=O)[O-])cc3[nH]2)n1	i	i	i	i	i
Cc1ccc(-c2ccc3nnc(SCC(N)=O)n3n2)cc1	i	i	i	i	43.0
O=C(CC1CC1)Nc1ccc2c(c1)[C@H]1C[C@@H](CC(=O)NC3CCCC3)O[C@H](CO)[C@H]1O2	i	i	i	i	i
CCOc1ccc(/C=C2\SC(=S)N(NS(=O)(=O)c3ccc(C)cc3)C2=O)cc1OC	i	nt	42	i	i
Cc1cccc(N2NC(=O)/C(=C/c3ccc(-c4ccc(Cl)c(C(=O)O)c4)o3)C2=O)c1	52	i	i	16	i
O=C(Nc1ccc(Br)cc1F)C1CCCN(S(=O)(=O)c2cnc[nH]2)C1 (centres undefined)	i	i	i	nt	2.0
C[C@@H](NC(=O)C[C@@H]1C[C@H]2c3cc(NC(=O)Nc4ccccc4F)ccc3O[C@H]2[C@H](CO)O1)c1ccccc1	i	i	i	i	i
SMILES	CASP6 VEID inh	ERAP1 HTS inh	GSIS activator	SIRT5 inh	FGF22 binding
O=C1CCC(=O)c2ccc3c4c(ccc1c24)CC3	92.3	i	i	i	i
CN(C)c1ccc(/C=C2\N=C(C(C)(C)C)OC2=O)cc1	i	i	i	18	i
C[C@@H]1CN([C@H](C)CO)C(=O)CCCn2cc(nn2)CO[C@@H]1CN(C)Cc1ccc(Cl)c(Cl)c1	nt	nt	i	nt	nt
O=C(O)/C(=C\c1ccco1)NC(=O)c1cccc2ccccc12	41.4	i	i	i	i
COc1ccc(C(=O)Nc2ccc(NC(=O)c3ccco3)cc2)cc1	i	i	i	i	i
O=C1NN(c2ccccc2)C(=O)/C1=C/c1ccc(-c2ccc(Cl)c(C(=O)O)c2)o1	55	i	i	i	i
O=C(CC1C(=O)NCCN1CCCc1ccccc1)NCCc1ccccc1Cl (centres undefined)	i	i	i	15.4	i
O=C(c1ccccc1F)N1CC[C@@H]2[C@H](CO)Nc3ccc(C#Cc4ccccc4F)cc3[C@@H]21	i	i	i	i	i
C[C@@H]1CN([C@@H](C)CO)S(=O)(=O)c2ccc(/C=C/c3ccccc3)cc2O[C@H]1CN(C)C(=O)c1ccc2c(c1)OCO2	i	i	nt	27	i
COC(=O)c1ccc(CN2CC(=O)N3[C@@H](CO)[C@H](c4ccc(-c5ccccc5)cc4)[C@@H]3C2)cc1	nt	nt	i	nt	nt
O=[N+]([O-])c1cccnc1S(=O)(=O)c1ccccc1	i	i	130	i	i
O=C(O)c1ccc(-n2cccc2/C=C2/NC(=O)N(c3ccccc3)C2=O)cc1	70	i	i	25	i
N/C(=N\OC(=O)c1cc(Cl)ccc1Cl)c1ccncc1	i	i	i	i	i
CCCNC(=O)C1(C)CCN(C(=O)C2(c3ccc(Cl)cc3)CCCC2)C1 (centres undefined)	i	i	i	nt	i
COc1ccc(CNC(=O)C[C@@H]2C[C@H]3c4cc(NS(=O)(=O)c5ccc(F)cc5)ccc4O[C@H]3[C@H](CO)O2)cc1	i	i	i	i	i
COc1cc(/C=C2/C(=O)NN(c3ccc(Cl)c(Cl)c3)C2=O)cc([N+](=O)[O-])c1O	nt	i	i	22	i
Cn1c(C2=C(O)CN(c3ccc4c(c3)OCCO4)C2=N)nc2ccccc21	i	i	i	i	nt
COc1ccccc1C(=O)NCCC(=O)Nc1ccc(OC(F)(F)F)cc1	i	i	i	102	i
COc1cc(/C=C2/C(=O)NN(c3ccc(F)cc3)C2=O)cc(Cl)c1O	i	i	i	i	i
COc1ccc(CC(=O)OC(C)CN2CCCCC2)cc1 (centres undefined)	i	i	i	i	43
CCS(=O)(=O)Nc1cccc(C2=NN(C(C)=O)C(c3cccs3)C2)c1 (centres undefined)	i	i	i	i	43.0
Cc1ccc(S(=O)(=O)NC(=O)Nc2ccc(C)cn2)cc1	i	i	i	98.4	i
Cc1ccc2c(c1)N(C(C)C(=O)NCc1cccs1)C(=O)CO2 (centres undefined)	i	nt	51.0	i	i
CC(C)(C)N1CC(C(=O)Nc2cccc(Cl)c2Cl)CC1=O (centres undefined)	i	i	nt	i	i
COc1ccc(S(=O)(=O)Nc2ccc3c(c2)C(=O)N([C@H](C)CO)C[C@H](C)[C@H](CN(C)S(=O)(=O)c2ccc(Cl)cc2)OCCCC[C@H](C)O3)cc1	i	i	i	16	nt
CC=Cc1ccc2n(c1=O)C[C@H]1[C@H](CO)[C@@H](C(=O)NCC)[C@@H]2N1C(=O)c1ccc(F)cc1 (mixture of isomers)	i	i	i	i	i

Screening data from PubChem BioAssay.
